“And” between values parts separate entries of the source, which are not always exact repeats. Equal values may be shown once. Screen size: about 310,000 compounds; about 1,000 (0.32%) were called active. No rule for the calls is given here. Not all results are given here. Potency and affinity values are given separately.
Assay: Inhibition of PhoP regulon, Salmonella typhi GFP reporter cells, confirmation, 4 h (AID 1850);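 also: 0% = induced wells with vehicle and 100% = uninduced wells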
Settings: Salmonella Typhi PhoP-promoter GFP reporter, fluorescence, at 50 µM, hits give high values

Compound	inhibition
Cc1ccsc1/C=C(\C#N)C(=O)NCc1cccnc1	-18.9% (inactive)
CCOc1ccccc1NC(=O)c1oc2ccccc2c1NC(=O)C1CCCO1 (stereo not drawn)	0.28% (inactive)
CCOC(=O)C1(Cc2cccc(F)c2)CCN(CC(O)CO)CC1 (stereo not drawn)	1.5% (inactive)
CCOC(=O)C1CCN(Cc2cc(C(C)(C)C)c(O)c(C(C)(C)C)c2)CC1	-7.6% (inactive)
COc1ccc(OC)c(/C=N/NC(=O)c2[nH]ncc2Br)c1	-1.03% (inactive)
COc1ccc(/C=N/NC(=O)c2[nH]ncc2Br)c(OC)c1	4.69% (inactive)
CC(=O)c1ccc(NC(=S)NCc2ccc(Cl)cc2Cl)cc1	-6.96% (inactive)
CCn1c(=S)sc2c(=O)n(CC(=O)Nc3ccc(Cl)cc3)c(C)nc21	1.24% (inactive)
O=C(CN1CC[n+]2c(-c3cccs3)csc21)c1ccc(Br)cc1	-5.14% (inactive)
O=C(CN1CC[n+]2c(-c3ccccc3)csc21)c1ccc(Br)cc1	7.36% (inactive)
C/C(=N/Oc1nc(C)cc(C)n1)c1ccccc1	-15.4% (inactive)
Cc1c(C)[n+](=O)c(-c2ccc(Br)cc2)c(C)n1[O-]	4.2% (inactive)
Cc1cc(/C=N/O)c(C)n1-c1ccccc1	-9.52% (inactive)
CC[n+]1c(/C=C/c2ccc(N(C)C)cc2)ccc2ccccc21	1.34% (inactive)
C[n+]1c(/C=C/c2ccc(O)cc2)ccc2ccccc21	10.8% (inactive)
Cc1cc(/C=C2\SC(=O)NC2=O)c(C)n1-c1ccc(N(C)C)cc1	-4.88% (inactive)
CC1(C)CC(=O)C(C(=O)Cc2ccccc2[N+](=O)[O-])C(=O)C1	2.13% (inactive)
COc1ccc(Cl)cc1Nc1nc(N)c2ccccc2n1	2.43% (inactive)
COc1ccc(Nc2nc(C)c3ccccc3n2)cc1	1.01% (inactive)
COc1ccc(Nc2nc(N)c3ccccc3n2)c(OC)c1	4.67% (inactive)
COc1cc2nc(Nc3ccc(C)c(C)c3)nc(N)c2cc1OC	-4.96% (inactive)
COc1cc2nc(Nc3ccc(C)c(Cl)c3)nc(N)c2cc1OC	5.86% (inactive)
CCOc1ccc(Nc2nc(N)c([N+](=O)[O-])c(NCc3ccccc3)n2)cc1	-9.51% (inactive)
Nc1nc(Nc2ccc(Cl)cc2)n[nH]1	1.12% (inactive)
CCOc1ccc(Nc2ncnc(N)n2)cc1	20.7% (inactive)

Compound	inhibition
CCOC(=O)CSc1nnc2n1C(C)(C)Cc1ccccc1-2	11.2% (inactive)
Cc1cc2n(n1)C(c1ccco1)Nc1ccccc1-2 (stereo not drawn)	-1.68% (inactive)
COc1cc2ncnc(NCc3ccc(C)o3)c2cc1OC	1.27% (inactive)
CCOC(=O)N/N=C/c1ccccc1OCc1ccc(Cl)cc1	2.12% (inactive)
O=c1[nH]c(C2CCCN(S(=O)(=O)c3ccccc3F)C2)nc2c1nnn2Cc1ccccc1Cl (stereo not drawn)	0.52% (inactive)
CCN(CC)CC(=O)Nn1c(C)nc2c(ncn2-c2ccccc2)c1=O	2.92% (inactive)
CCCN(CCC)CC(=O)NCC1(c2ccccc2)CCOCC1	5.98% (inactive)
CCOc1ccccc1NC(=O)c1cc(-c2cc(OC)c(OC)c(OC)c2)nc2ccccc12	6.2% (inactive)
CC(=O)Nc1ccc(NC(=O)[C@H](C)NC(=O)c2ccco2)cc1	2.64% (inactive)
CCOC(=O)c1oc2ccccc2c1COC(=O)CNC(=O)c1ccccc1OC	-8.98% (inactive)
CCOc1ccc(-c2noc(CCC(=O)NC3CCCCC3)n2)cc1OC	-7.76% (inactive)
Fc1cccc(Nc2nc(Cl)nc(Cl)n2)c1	-6.69% (inactive)
NNc1nc(Nc2ccccc2)nc(Nc2ccccc2)n1	-2.45% (inactive)
COc1ccc(C)cc1Nc1nc(N)c2ccccc2n1	2.42% (inactive)
COc1cc2nc(Nc3cccc(F)c3)nc(N)c2cc1OC	-16.8% (inactive)
CC(=O)c1ccc(OCC(O)CN2CCN(c3ccc(F)cc3)CC2)cc1 (stereo not drawn)	9.79% (inactive)
C[C@H]1CN=C(N(C)C)N1CCCC1CCCCC1	-3.79% (inactive)
O=C(CCN1CCOCC1)c1ccc(Cl)cc1	5.47% (inactive)
CCOC(=O)N1CCN(CCC(=O)c2ccc(OC)cc2)CC1	19.1% (inactive)
CCOC(=O)N1CCN(CCC(=O)Nc2cccc(Br)c2)CC1	-10.1% (inactive) and 1.14% (inactive)
CCOC(=O)N1CCN(CCC(=O)Nc2ccc(Br)cc2)CC1	-11.9% (inactive)
CCOC(=O)n1cc(-c2cnc(CNC(=O)C(C)(c3ccccc3)c3ccccc3)o2)c2ccccc21	-3.78% (inactive)
Cc1ccc(C(=O)NCC(=O)Nc2cccc(C(F)(F)F)c2)cc1	7% (inactive)
CCCN1CCN(CCCNC(=S)Nc2ccc3nc(N4CCN(CC)CC4)cc(C)c3c2)CC1	2.52% (inactive)
Cn1cc(P(=S)(N2CCOCC2)N2CCOCC2)cc1P(=S)(N1CCOCC1)N1CCOCC1	-5.57% (inactive)

Compound	inhibition
CN(C)S(=O)(=O)c1ccc(S(=O)(=O)N(CC(=O)Nc2ccccc2)CC2CCCO2)cc1 (stereo not drawn)	9.84% (inactive)
CC1CCCN(C(=O)COC(=O)Cc2c(F)cccc2Cl)C1 (stereo not drawn)	8.14% (inactive)
CN1CCC(=C2c3ccccc3CCc3sccc32)CC1	4.53% (inactive)
C[N+]1(C)CCC(=C2c3ccccc3CC(=O)c3sccc32)CC1	-5.91% (inactive)
CN1CCC(=C2c3ccccc3CC(=O)c3sccc32)CC1	-11.1% (inactive) and 6.89% (inactive) and 11.9% (inactive)
Clc1ccc2c(c1)CCc1cccnc1C2=C1CCNCC1	9.72% (inactive)
COc1ccccc1CNC(=O)c1ccc(N2CCOCC2)c([N+](=O)[O-])c1	3.84% (inactive)
O=C(O)c1ccccc1C(=O)Nc1ccc(Oc2ccc3ccccc3c2)cc1	-5.98% (inactive)
O=S(=O)(Nc1ccc(-n2cnnn2)cc1)c1ccc(F)c(F)c1F	-6.29% (inactive)
COc1ccc2nc(C)cc(NCCN3CCOCC3)c2c1	3.31% (inactive)
Cc1cc(NCCN2CCOCC2)c2ccc3ccccc3c2n1	0.49% (inactive)
CN1CCN(C2=Cc3ccccc3Sc3cc(F)c(F)cc32)CC1	56.3% (inactive)
CN1CCN(C2=Cc3ccc(Cl)cc3Sc3ccc(F)cc32)CC1	2.54% (inactive)
CN1CCN(c2ccc(F)cc2N)CC1	-23.4% (inactive)
CN1CCN(C2=Nc3cc(F)ccc3Cc3ccccc32)CC1	10.2% (inactive)
CN1CCN(c2ccc(Cl)cc2N)CC1	5.42% (inactive)
CN1CCN(c2nc(-c3ccc(Cl)c(Cl)c3)nc3ccccc23)CC1	-3.79% (inactive)
COc1ccc(N(CC(=O)Nc2ccc(C(C)C)cc2)S(=O)(=O)c2c(C)noc2C)cc1	-9.48% (inactive)
COc1ccccc1NC(=O)CSc1nnc(Cc2ccccc2)o1	-0.38% (inactive)
CCC(=O)OC1(Cc2ccc(CC)cc2)CC(C)N(C)CC1C (stereo not drawn)	-0.84% (inactive)
CCOC(=O)C1(CCOC)CCN(Cc2ccncc2)CC1	-5.83% (inactive)
Oc1c(CN2CCCCC2)cc(COCc2ccccc2)c2cccnc12	-6.03% (inactive)
COc1ccc(CN2CCN(C)CC2)cc1OCc1ccccc1	0.01% (inactive)
Oc1c(CN2CCOCC2)cc(-c2ccccc2)cc1CN1CCOCC1	9.41% (inactive)
O=C(Oc1c(CN2CCOCC2)cc(Cl)c2cccnc12)c1ccccc1	9.08% (inactive)

Compound	inhibition
Cc1cccc(OCC(=O)Nc2nnc(-c3ccco3)s2)c1	5.97% (inactive)
CCOc1ccc2nc(N3CCCC(C(=O)NCCCN4CCCCC4)C3)sc2c1 (stereo not drawn)	6.31% (inactive)
CCN(CC(N)=O)S(=O)(=O)c1ccc(Br)cc1	4.08% (inactive)
N=c1n(CCN2CCCC2)c2ccccc2n1CC(O)c1ccc(Cl)c(Cl)c1 (stereo not drawn)	27.1% (inactive)
N=c1n(CCN2CCCCC2)c2ccccc2n1CC(O)c1cccc(Br)c1 (stereo not drawn)	2.9% (inactive)
CCCn1c(=N)n(CC(=O)c2ccc(Cl)c(Cl)c2)c2ccccc21	-5.11% (inactive)
N=c1n(CCN2CCOCC2)c2ccccc2n1CC(=O)c1ccc(Cl)c(Cl)c1	20.6% (inactive)
CC1=NN(c2nc(C)cc(C)n2)C(=O)C1CCC(C)C (stereo not drawn)	2.35% (inactive)
Cc1cc(C)nc(NC(=O)c2cccs2)c1	-2.29% (inactive)
Cc1cccc(NS(=O)(=O)c2c(C)nc3scc(C)n3c2=O)c1	-24.5% (inactive)
COC(=O)C1CSC(C(=O)OC)N1C(=O)CN1CC(C)OC(C)C1 (stereo not drawn)	-2.04% (inactive)
O=c1[nH]c(=O)n(C2OC(CO)C(O)C2O)cc1Br (stereo not drawn)	-19.2% (inactive)
O=c1ccn([C@@H]2O[C@H](CO)[C@@H](O)[C@H]2O)c(=O)[nH]1	-0.0767% (inactive)
Cc1cc(C)nc(CCNC(=O)c2cc(COc3c(C)cccc3C)on2)n1	-3.31% (inactive)
CC(C)Oc1ccc(C(=O)NCC(=O)OCC(=O)N(C)Cc2cccs2)cc1	2.06% (inactive)
CCn1c(C)cc(C)c(C#N)c1=O	7.92% (inactive)
N=c1n(CCN2CCCCC2)c2ccccc2n1CC(O)COc1ccccc1 (stereo not drawn)	28% (inactive)
CCN(CC)CCn1c(=N)n(CC(O)COc2ccccc2)c2ccccc21 (stereo not drawn)	15.1% (inactive)
COc1ccc(OCC(O)Cn2c(=N)n(CCN3CCCCC3)c3ccccc32)cc1 (stereo not drawn)	20.8% (inactive)
CCCCn1c(=N)n(CC(O)COc2cccc(C)c2)c2ccccc21 (stereo not drawn)	9.29% (inactive)
Cc1ccc(OCC(O)Cn2c(=N)n(CCN3CCOCC3)c3ccccc32)cc1 (stereo not drawn)	14% (inactive)
CCCn1c(=N)n(CC(O)COc2cccc(C)c2)c2ccccc21 (stereo not drawn)	3.8% (inactive)
Cc1ccc(SCC(=O)OCC(=O)NCCC2=CCCCC2)cc1	9.93% (inactive)

Reference: PubChem BioAssay AID1850 (Southern Research Specialized Biocontainment Screening …, 2009)
